BoNT-F LC inh = blocks Botulinum neurotoxin F light chain protease. Multiplex microsphere protease cleavage assay, flow cytometry. inhibition, % at 10 µM. 360,000 compounds, 0.22% hits. AID 588497; in the data active = inhibition above about 35%, passing the limit was not always enough; inconclusive = no clear call, values can overlap the other calls
SARS 3CLpro inh = SARS-CoV 3CLpro protease inhibition. P0C6X7. recombinant SARS-CoV 3CLpro, quenched FRET peptide cleavage. inhibition, % at 6 µM. 290,000 compounds, 0.14% hits. AID 1706; in the data active = inhibition above about 12%
Anthrax LF prot = inhibitors of Bacillus anthracis lethal factor protease; P15917; multiplex microsphere protease cleavage assay, LF; inhibition, % at 10 µM; 360,000 compounds, 0.12% hits
Target sequence (P15917 whole entry, looked up): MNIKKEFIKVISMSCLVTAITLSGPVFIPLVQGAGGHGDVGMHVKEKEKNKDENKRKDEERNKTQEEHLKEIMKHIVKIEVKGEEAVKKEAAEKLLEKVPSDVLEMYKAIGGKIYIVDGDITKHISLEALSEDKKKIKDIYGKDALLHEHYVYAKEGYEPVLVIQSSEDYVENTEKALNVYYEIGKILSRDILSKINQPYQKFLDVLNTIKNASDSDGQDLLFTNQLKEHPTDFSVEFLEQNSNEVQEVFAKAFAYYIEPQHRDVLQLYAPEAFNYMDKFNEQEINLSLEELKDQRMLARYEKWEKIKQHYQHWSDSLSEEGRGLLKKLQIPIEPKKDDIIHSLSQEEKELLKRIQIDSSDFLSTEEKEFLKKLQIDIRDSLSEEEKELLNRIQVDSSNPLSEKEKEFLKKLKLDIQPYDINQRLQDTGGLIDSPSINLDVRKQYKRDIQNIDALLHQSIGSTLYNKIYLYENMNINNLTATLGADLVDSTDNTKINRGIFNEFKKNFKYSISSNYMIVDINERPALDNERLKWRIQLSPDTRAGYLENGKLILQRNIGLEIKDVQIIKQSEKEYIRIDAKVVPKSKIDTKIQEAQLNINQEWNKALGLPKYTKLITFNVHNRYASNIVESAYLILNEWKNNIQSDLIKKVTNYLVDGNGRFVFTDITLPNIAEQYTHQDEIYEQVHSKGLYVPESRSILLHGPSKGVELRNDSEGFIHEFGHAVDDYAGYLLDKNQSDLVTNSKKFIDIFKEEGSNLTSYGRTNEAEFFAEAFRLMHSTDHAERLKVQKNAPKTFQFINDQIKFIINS
DUSP3 inh = blocks human VHR1 dual specificity phosphatase. recombinant VHR phosphatase, pNPP absorbance. inhibition, % at 13.3 µM. 290,000 compounds, 0.52% hits. AID 1654. P51452; in the data active = inhibition above about 50%
Bead autofluor = compound fluorescence in toxin protease inhibitor counterscreen; compound autofluorescence counterscreen, microsphere flow cytometry; active compounds read high; fluorescence intensity (concentration not given with the values); 360,000 compounds, 3.1% hits; AID 624483; in the data active = fluorescence intensity above about 16000; inconclusive = no clear call, values can overlap the other calls
BoNT-A LC inh2 = BoNT A light chain protease inhibition | 360,000 compounds, 0.17% hits | multiplex microsphere protease substrate cleavage, flow cytometry | inhibition, % at 10 µM | AID 588499
Each line names hits and unclear results; the compound was inactive in the other large screens. Hits are enriched below; roughly 3.9% of the tested compounds scored in any of these assays. Cut-off read from the data, not from the text of the source, unless noted: active = inhibition above about 30%; inconclusive = no clear call, values can overlap the other calls; inactive = below that.

O=C1C(=O)c2cccc3cccc1c23	none
COc1ccccc1Nc1nc(N)nc(CN2CCN(c3ccccc3)CC2)n1	Bead autofluor 21394
O=C(O)C1CCCCC1C(=O)Nc1ccc(F)c(F)c1 (configuration not stated)	none
CN(c1ccccc1)c1ccc(/C=C/[N+](=O)[O-])cc1	BoNT-A LC inh2 69.8
O=c1[nH]c(C2CCCN(S(=O)(=O)c3ccccc3)C2)nc2c1nnn2Cc1ccccc1 (configuration not stated)	Bead autofluor 22466
COc1cc(C2NC(=O)NC(c3ccccc3)=C2C(C)=O)ccc1OCC#N (configuration not stated)	Bead autofluor 23457
CC1(C)NC(=O)N(CCCOc2ccccc2Br)C1=O	DUSP3 inh 51, Bead autofluor 16174
CN(C)N1C(N)=C(C#N)C(c2ccsc2)C2=C1CCCC2=O (configuration not stated)	none
CCSc1nnc(NC(=O)C(C(F)(F)F)C(F)(F)F)s1	Bead autofluor 23475
O=C1CC(c2cccc(Cl)c2)C(n2cncn2)C(=O)C1C1NCCc2ccccc21 (configuration not stated)	none
CC(CCc1ccccc1)C(=O)NO (configuration not stated)	Bead autofluor 23384
O=C(c1cccs1)N(Cc1cccc(F)c1)C1CCS(=O)(=O)C1 (configuration not stated)	none
O=C(O)CCCNC(=O)Cc1ccccc1	none
CCCc1cc(=O)oc2c3c(cc(OCC(=O)N4CCC[C@H]4C(=O)O)c12)OC(C)(C)CC3	none
Nc1ccn(CC(=O)NCCc2ccccn2)c(=O)n1	none (no result: SARS 3CLpro inh, DUSP3 inh)
O=C(COc1ccccc1)NCC(=O)N/N=C/c1ccc(Cl)cc1	none
Cc1ccc2cc(C#N)c(NCCNC(=O)C3CC3)nc2c1C	none
CCN(CCCNC(=O)COc1cc(=O)n(C)c2ccccc12)c1ccccc1	none
Oc1ccccc1OCc1nc2ccccc2s1	Bead autofluor 22098
COc1ccc(/C=C/C(=O)NC(CCSC)C(=O)O)cc1 (configuration not stated)	none
Clc1ccc(-c2nnc3c4ccccc4nc(N4CCOCC4)n23)cc1Cl	Bead autofluor 21865, BoNT-A LC inh2 inconclusive
NCCC1CCCC(CCN)N1 (configuration not stated)	none (no result: SARS 3CLpro inh, DUSP3 inh)
COc1ccc(CCNC(=O)C2CC(=O)N(C3CCCCCCC3)C2)cc1OC (configuration not stated)	Bead autofluor 24165
Cn1c(SCC(=O)n2c3c(c4ccccc42)CCCC3)nnc1-c1ccccc1	Bead autofluor 22437
CCOC(=O)Cn1c(-c2cccnc2Cl)nc2cc(Cl)c(Cl)cc21	Bead autofluor 20399, BoNT-A LC inh2 inconclusive
Cc1ccc(S(=O)(=O)N2CCCC2C(=O)O)s1 (configuration not stated)	Bead autofluor 24047
N/C(=N\c1nc(CSc2nc3ccccc3s2)cc(=O)[nH]1)Nc1ccc(F)cc1	none
O=C(NCCCN1CCOCC1)c1cccc(S(=O)(=O)N2CCc3ccccc32)c1	none (no result: SARS 3CLpro inh, DUSP3 inh)
O=C(O)c1ccc(-n2nnnc2SCc2ccccc2F)cc1	none
COc1cc(/C=C(\NC(=O)c2ccccc2)C(=O)N2CC3CC(C2)c2cccc(=O)n2C3)cc(OC)c1OC (configuration not stated)	none
Cc1ccc(S(=O)(=O)NCc2nnc(SCC(=O)Nc3cccc(C)c3C)n2C)cc1	Bead autofluor 21005
N#Cc1c(-c2ccncc2)c2c([nH]c1=S)CCCC2	none
Cn1c(N)c(C(=O)CSc2nnc(-c3c[nH]c4ccccc34)n2C2CC2)c(=O)[nH]c1=O	BoNT-F LC inh inconclusive (no result: SARS 3CLpro inh, DUSP3 inh)
COc1ccc(-n2c(-c3ccccc3)cc3c2CCCC3=O)cc1	Bead autofluor 22566, BoNT-A LC inh2 inconclusive
Cc1ccc(C)c(C(=O)Cn2c(NCCO)nc3ccccc32)c1	none
CS(=O)(=O)N(CC(=O)NCCSCc1ccccc1Cl)c1ccc(F)cc1	none (no result: BoNT-F LC inh, Anthrax LF prot, Bead autofluor, BoNT-A LC inh2)
CCOC(=O)c1[nH]c(C)c(C(=O)OCCN2C(=O)c3ccccc3C2=O)c1C	Bead autofluor 20341
CC(=O)c1ccc(-n2c(C)ccc2-c2ccccc2)cc1	Bead autofluor 23002
COc1ccc(N(CC(=O)NCC2CCCO2)S(=O)(=O)c2ccc(C)cc2)cc1OC (configuration not stated)	Bead autofluor 16225
COc1ccc(NC(=O)CSc2nnc(Cc3cccs3)n2-c2ccc(C)cc2)cc1	Bead autofluor 23035, BoNT-A LC inh2 inconclusive
COC(=O)c1ccc(-n2c(C)ccc2-c2ccccc2)cc1	none
CCOCc1nnc(NC(=O)CSCc2ccccc2)s1	Bead autofluor 20554, BoNT-A LC inh2 inconclusive
COc1ccc(S(=O)(=O)NCCC(=O)N2CCCN(C)CC2)cc1	none (no result: SARS 3CLpro inh, DUSP3 inh)
CCN(C(=O)COC(=O)/C=C/c1nc2ccccc2s1)c1c(N)n(Cc2ccccc2)c(=O)[nH]c1=O	none (no result: SARS 3CLpro inh, DUSP3 inh)
COc1ccc(NC(=O)c2csc(Cc3ccc(Cl)cc3)n2)cc1	none
COc1ccc(CCN2CC(C(=O)N(C)Cc3ccccc3OC)CCC2=O)cc1 (configuration not stated)	DUSP3 inh 52.7
Cc1ccc(C(c2nnnn2C(C)(C)C)N2CCC(C)CC2)cc1 (configuration not stated)	Bead autofluor 20278
Cc1cccc(N2C(=O)CC(N3CCN(C(=O)c4ccccc4)CC3)C2=O)c1 (configuration not stated)	Bead autofluor 23162
O=C(O)CCn1c(=O)sc2ccccc21	none
COc1ccc2c(c1)C=C(C(=O)NCc1ccc(Cl)cc1)CO2	Bead autofluor 20111
Clc1ccc(Cc2ccc(Cl)nn2)c(Cl)c1	Bead autofluor 23303
Cc1ccc(NC(=O)CSc2nnc(-c3cccs3)n2Cc2ccco2)cc1	none
O=C(CN1C(=O)COc2ccccc21)NCCCN1CCCCC1	none
CCc1cccc(OCCCN2C(=O)NC(C)(C)C2=O)c1	Bead autofluor 22570
COc1cccc(CNCCSc2nnnn2C)c1OC	Bead autofluor 22850
Cc1cc(OC(=O)c2ccccc2F)c([N+](=O)[O-])c(=O)[nH]1	none
O=C(CSc1nnc(-c2ccccc2Cl)o1)Nc1ccc2c(c1)OCCO2	Bead autofluor 19436
O=C(NC1CCCCCC1)C1c2ccccc2C(=O)N1CCCN1CCOCC1 (configuration not stated)	Bead autofluor 20267, BoNT-A LC inh2 inconclusive
CC1(C(=O)NS(=O)(=O)C2CC2)CCCN(C(=O)Cc2ccc(F)cc2)C1 (configuration not stated)	none (no result: SARS 3CLpro inh, DUSP3 inh)
COc1ccccc1OCCCn1c(=O)sc2ccccc21	Bead autofluor 20682, BoNT-A LC inh2 inconclusive
Cn1nnnc1SCc1ccccc1F	Bead autofluor 22071
CCCCn1c(N)c(Sc2ccc(Cl)cc2)c(=O)[nH]c1=O	Bead autofluor 19647
C/C(=N/OC(=O)c1ccccc1Br)c1ccc(C)cc1	DUSP3 inh 52.0
COc1ccc(-c2noc(CCC(=O)N3CCN(c4ccccc4F)CC3)n2)cc1	none (no result: SARS 3CLpro inh, DUSP3 inh)
COc1ccccc1CC1S/C(=N/N=C/c2ccco2)NC1=O (configuration not stated)	none
